Measurements from the supplement of paper PMC7726561.
Whole data set: some 1,100 sequences, median “thermal melting temperature (Tm) of peptide-HLA complex” near 58, cut for the lowest 2% near 42. The entries come from a sample that favours the lowest values as a whole.

B1: unnamed (peptide)
chain: YLSGIAHFL
B2: unnamed (peptide)
chain: SLAQYLINA
B3: unnamed (peptide)
chain: TIPEAFRGV
B4: unnamed (peptide)
chain: KLLWTTSRV
B5: unnamed (peptide)
chain: RVIGTLEEV
B6: unnamed (peptide)
chain: YLDEDTIYHL
B7: unnamed (peptide)
chain: AALEEADKMFL
B8: unnamed (peptide)
chain: SVTSEGIKAV
B9: unnamed (peptide)
chain: TVADKIHSV
B10: unnamed (peptide)
chain: KMDEVLYSI
B11: unnamed (peptide)
chain: RLAEVGQYEQV
B12: unnamed (peptide)
chain: TLIGLSIKV
B13: unnamed (peptide)
chain: SVAEGRALMSV
B14: unnamed (peptide)
chain: FQVDEIYTV
B15: unnamed (peptide)
chain: ILDQKINEV
B16: unnamed (peptide)
chain: ILDQKVALL
B17: unnamed (peptide)
chain: VILESDPQQVV
B18: unnamed (peptide)
chain: IIADMDKWTV
B19: unnamed (peptide)
chain: SMGQLPHTV
B20: unnamed (peptide)
chain: ALERLLPQV
B21: unnamed (peptide)
chain: KLYQEVEIASV
B22: unnamed (peptide)
chain: SLLPFLKAV

Each sequence was assayed against HLA-A*02:01 (assay: thermal melting temperature (Tm) of peptide-HLA complex; higher = more thermostable pHLA complex). Conditions: C1R-A*02:01.
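Also: lysates heated 10 min at 37–73 °C, complexes pulled down with pan-HLA I antibody, peptide signal by DIA-MS relative to 37 °C, Tm where half the complex is unfolded.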

| Sequence | thermal melting temperature [°C] |
| --- | --- |
| B22 | 61.9 |
| B14 | 56 |
| B5 | 57.6 |
| B8 | 46 |
| B3 | 46.3 |
| B9 | 55.7 |
| B10 | 59 |
| B1 | 62 |
| B4 | 60.1 |
| B12 | 56.7 |
| B11 | 56.3 |
| B16 | 41.7 |
| B13 | 56.8 |
| B7 | 53.3 |
| B18 | 54.6 |
| B21 | 61 |
| B17 | 40.1 |
| B15 | 60 |
| B2 | 56.7 |
| B20 | 59.2 |
| B19 | 41.4 |
| B6 | 45.2 |
